The campaign covered roughly 5,500 compounds. About 2,000 (36%) were called active. About 18% were inconclusive and are not listed. Rule as the data show it: active = normalized growth mostly below about 0.91 (no sharp cut-off); inconclusive = no clear call, values can overlap the other calls; inactive = mostly above about 0.92. The list shows a part of the results.
Test: chemical genetic growth profiling, strain panel (AID 1159580);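 also: tested at 20 µM; growth read once vehicle control cultures reached saturation at 30 °C; 1 = growth at the plate median or of vehicle wells; lower values mean less growth of the strain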
Details: S. cerevisiae deletion strains, growth OD
[1] = locus YDL101C, strain DUN1, hits give low values
[2] = locus YHR030C, strain SLT2, hits give low values

Measured: normalized growth

Cc1ccc2nc(-c3ccc4c(c3)OCCO4)cn2c1
inactive: locus YAR019C, strain CDC15, hits give low values 0.981 | locus YBL105C, strain PKC1, hits give low values 0.98 | locus YBR135W, strain CKS1, hits give low values 0.984 | locus YBR136W, strain MEC1, hits give low values 0.983 | locus YBR160W, strain CDC28, hits give low values 0.978 | locus YDL017W, strain CDC7, hits give low values 0.985 | locus YDL028C, strain MPS1, hits give low values 0.984 | [1] 0.988 | locus YDL108W, strain KIN28, hits give low values 0.982 | locus YDL132W, strain cdc53, hits give low values 0.982 | locus YDL214C, strain PRR2, hits give low values 0.958 | locus YDR052C, strain DBF4, hits give low values 0.988 | locus YDR054C, strain cdc34, hits give low values 0.97 | locus YDR226W, strain ADK1, hits give low values 0.99 | locus YDR477W, strain SNF1, hits give low values 0.967 | locus YER123W, strain YCK3, hits give low values 0.941 | locus YER133W, strain GLC7, hits give low values 0.966 | locus YFL009W, strain cdc4, hits give low values 0.981 | locus YFL029C, strain CAK1, hits give low values 0.974 | locus YFR003C, strain YPI1, hits give low values 0.983 | locus YFR019W, strain FAB1, hits give low values 0.963 | locus YFR028C, strain CDC14, hits give low values 0.976 | locus YGR040W, strain KSS1, hits give low values 0.953 | locus YGR052W, strain FMP48, hits give low values 1.04 | locus YGR092W, strain DBF2, hits give low values 0.929 | [2] 0.986 | locus YHR079C, strain IRE1, hits give low values 0.966 | locus YHR082C, strain KSP1, hits give low values 1.01 | locus YHR205W, strain SCH9, hits give low values 0.956 | locus YIL147C, strain SLN1, hits give low values 0.983 | locus YJL095W, strain BCK1, hits give low values 0.984 | locus YJL128C, strain PBS2, hits give low values 0.969 | locus YJL157C, strain FAR1, hits give low values 0.944 | locus YJR016C, strain ILV3, hits give low values 0.983 | locus YJR066W, strain TOR1 (second series), hits give low values 0.911 | locus YJR066W, strain TOR1, hits give low values 1 | locus YKL048C, strain ELM1, hits give low values 0.959 | locus YKL067W, strain YNK1, hits give low values 0.967 | locus YKL101W, strain HSL1, hits give low values 0.951 | locus YKL193C, strain SDS22, hits give low values 0.983 | locus YKL203C, strain TOR2, hits give low values 1.01 | locus YLR113W, strain HOG1, hits give low values 0.899 | locus YLR133W, strain CKI1, hits give low values 0.956 | locus YLR403W, strain SFP1, hits give low values 0.947 | locus YML070W, strain DAK1, hits give low values 0.938 | locus YMR001C, strain CDC5, hits give low values 0.987 | locus YMR205C, strain PFK2 (second series), hits give low values 0.97 | locus YMR277W, strain FCP1, hits give low values 0.982 | locus YNL006W, strain LST8, hits give low values 0.989 | locus YNL020C, strain ARK1, hits give low values 0.961 | locus YNL161W, strain CBK1, hits give low values 0.974 | locus YNL183C, strain NPR1, hits give low values 0.996 | locus YNL207W, strain RIO2, hits give low values 0.978 | locus YNL222W, strain SSU72, hits give low values 0.979 | locus YNL307C, strain MCK1 (second series), hits give low values 0.94 | locus YOL078W, strain AVO1, hits give low values 0.98 | locus YOL136C, strain PFK27, hits give low values 0.929 | locus YOR061W, strain CKA2, hits give low values 0.966 | locus YOR119C, strain RIO1, hits give low values 0.997 | locus YOR231W, strain MKK1, hits give low values 0.932 | locus YOR329C, strain SCD5, hits give low values 0.985 | locus YPL031C, strain PHO85, hits give low values 0.958 | locus YPL153C, strain RAD53, hits give low values 0.947 | locus YPL204W, strain HRR25, hits give low values 0.935 | locus YPL209C, strain IPL1, hits give low values 0.978 | locus YPL256C, strain CLN2, hits give low values 0.923 | locus YPR025C, strain CCL1, hits give low values 0.981 | locus YPR106W, strain ISR1, hits give low values 0.973 | locus YPR111W, strain DBF20, hits give low values 0.965 | strain NNK1, hits give low values 0.975 | strain TSCII, hits give low values 0.986

COC(=O)C/C(N)=C(\C#N)C(=O)OC
inactive: locus YAL013W, strain DEP1, hits give low values 1 | locus YBR229C, strain ROT2, hits give low values 0.984 | locus YCL061C, strain MRC1, hits give low values 1.02 | [1] 1.03 | locus YDR150W, strain NUM1, hits give low values 1.01 | locus YEL061C, strain CIN8, hits give low values 0.994 | locus YGR078C, strain PAC10, hits give low values 1.05 | [2] 1.08 | locus YHR087W, strain rtc3, hits give low values 0.944 | locus YJL187C, strain SWE1, hits give low values 1.02 | locus YJR043C, strain POL32, hits give low values 1.02 | locus YJR075W, strain HOC1, hits give low values 1.01 | locus YKL190W, strain CNB1, hits give low values 0.986 | locus YLR039C, strain RIC1, hits give low values 0.993 | locus YLR058C, strain SHM2 (second series), hits give low values 0.983 | locus YLR085C, strain ARP6, hits give low values 0.995 | locus YLR262C, strain YPT6, hits give low values 0.982 | locus YML094W, strain GIM5, hits give low values 0.982 | locus YMR219W, strain ESC1, hits give low values 0.982 | locus YMR263W, strain SAP30, hits give low values 1.02 | locus YNL153C, strain GIM3, hits give low values 1.04 | locus YNL298W, strain CLA4 (second series), hits give low values 0.999 | locus YNL322C, strain KRE1, hits give low values 1.01 | locus YNR030W, strain Alg12, hits give low values 1.03 | locus YPL055C, strain LGE1, hits give low values 0.975 | locus YPL241C, strain CIN2, hits give low values 1.01 | locus YPR135W, strain CTF4, hits give low values 1.08
